Laboratory results reported in ChEMBL document CHEMBL3988442, “University of Dundee, Small-Polar-MMV Screening Library” (2021).
For some assays here: Entries with a potency or affinity are not part of this list.

What was measured:
Parameters in all cases: scale not given: direction of the effect not stated beside the values
[1] = molecular target: Protein translocase subunit SecA (Escherichia coli (strain K12)) (UniProt P10408); assay: Assay to Identify E. coli SecA ATPase Inhibitors; assay type: functional; settings: 30 µM
Chain of Protein translocase subunit SecA (Escherichia coli (strain K12)) (P10408 whole entry): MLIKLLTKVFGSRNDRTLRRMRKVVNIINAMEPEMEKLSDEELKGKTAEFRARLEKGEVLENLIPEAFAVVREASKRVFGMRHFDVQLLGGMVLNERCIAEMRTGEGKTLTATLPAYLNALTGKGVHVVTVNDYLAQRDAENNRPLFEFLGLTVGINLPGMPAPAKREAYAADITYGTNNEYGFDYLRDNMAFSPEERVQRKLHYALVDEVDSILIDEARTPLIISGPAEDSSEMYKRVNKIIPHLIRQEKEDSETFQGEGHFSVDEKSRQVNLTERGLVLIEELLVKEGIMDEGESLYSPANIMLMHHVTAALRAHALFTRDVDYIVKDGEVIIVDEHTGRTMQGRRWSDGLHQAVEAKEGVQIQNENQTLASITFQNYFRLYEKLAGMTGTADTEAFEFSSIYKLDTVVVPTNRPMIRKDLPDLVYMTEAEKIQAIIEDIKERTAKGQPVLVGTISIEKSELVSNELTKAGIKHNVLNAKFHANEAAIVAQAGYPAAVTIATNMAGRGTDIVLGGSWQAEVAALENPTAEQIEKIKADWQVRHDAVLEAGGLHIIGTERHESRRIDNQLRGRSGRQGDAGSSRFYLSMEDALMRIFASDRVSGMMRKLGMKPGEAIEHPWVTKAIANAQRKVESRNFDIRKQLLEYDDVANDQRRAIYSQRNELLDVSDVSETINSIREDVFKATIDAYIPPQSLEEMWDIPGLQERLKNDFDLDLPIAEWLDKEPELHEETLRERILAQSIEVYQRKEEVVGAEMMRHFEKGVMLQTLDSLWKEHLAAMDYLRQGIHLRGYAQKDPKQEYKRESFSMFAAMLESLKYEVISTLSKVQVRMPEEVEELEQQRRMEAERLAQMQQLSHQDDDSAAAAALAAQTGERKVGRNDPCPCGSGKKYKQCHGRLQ

[2] = molecular target: T1, Ubiquitin-activating enzyme e1, putative (Leishmania donovani (strain BPK282A1)) (UniProt E9BSI1); assay: Leishmania donovani Ubiquitin Activating Enzyme (LdE1); assay type: functional; settings: 30 µM
T1 sequence (whole entry): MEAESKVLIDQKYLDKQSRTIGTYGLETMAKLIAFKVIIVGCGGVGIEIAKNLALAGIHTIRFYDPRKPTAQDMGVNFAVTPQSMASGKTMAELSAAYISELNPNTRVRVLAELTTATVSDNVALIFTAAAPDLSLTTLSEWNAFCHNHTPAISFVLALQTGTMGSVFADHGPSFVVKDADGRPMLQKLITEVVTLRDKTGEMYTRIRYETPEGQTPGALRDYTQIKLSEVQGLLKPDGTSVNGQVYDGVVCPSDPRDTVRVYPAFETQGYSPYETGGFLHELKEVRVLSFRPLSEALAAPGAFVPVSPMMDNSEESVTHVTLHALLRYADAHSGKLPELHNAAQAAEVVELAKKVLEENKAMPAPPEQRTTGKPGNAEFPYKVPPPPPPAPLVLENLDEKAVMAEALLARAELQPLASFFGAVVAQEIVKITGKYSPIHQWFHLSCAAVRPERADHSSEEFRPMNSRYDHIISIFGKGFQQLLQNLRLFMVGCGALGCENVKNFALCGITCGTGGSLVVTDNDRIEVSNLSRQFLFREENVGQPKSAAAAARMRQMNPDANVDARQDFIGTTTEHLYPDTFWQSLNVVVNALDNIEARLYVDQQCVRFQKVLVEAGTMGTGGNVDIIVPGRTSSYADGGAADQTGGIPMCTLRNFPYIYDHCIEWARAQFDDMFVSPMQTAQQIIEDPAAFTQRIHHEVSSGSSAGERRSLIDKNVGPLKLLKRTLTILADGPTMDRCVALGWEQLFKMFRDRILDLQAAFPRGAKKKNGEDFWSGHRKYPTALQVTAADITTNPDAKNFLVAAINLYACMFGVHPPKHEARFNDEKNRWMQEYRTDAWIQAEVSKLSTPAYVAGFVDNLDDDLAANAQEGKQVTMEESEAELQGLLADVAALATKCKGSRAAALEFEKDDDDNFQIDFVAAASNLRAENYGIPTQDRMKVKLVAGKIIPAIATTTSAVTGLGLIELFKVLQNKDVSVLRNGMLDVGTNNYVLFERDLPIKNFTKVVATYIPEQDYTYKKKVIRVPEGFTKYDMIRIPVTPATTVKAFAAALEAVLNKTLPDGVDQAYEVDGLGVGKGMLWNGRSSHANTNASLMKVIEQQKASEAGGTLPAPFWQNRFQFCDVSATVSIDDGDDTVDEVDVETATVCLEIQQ

[3] = molecular target: AMP-activated protein kinase, AMPK (Homo sapiens) (UniProt P54646+O43741+P54619+Q9UGJ0+Q9Y478+Q13131+Q9UGI9); assay: AMP-dependent Kinase enzyme assay. An in vitro enzyme assay that detects ADP turnover that is directly proportional to AMPK activity. This uses naive AMPK that is activated during the assay with MK-8722; assay type: functional; settings: 30 µM
[4] = molecular target: Sialic acid-binding Ig-like lectin 9 (Homo sapiens) (UniProt Q9Y336); assay: Hs-Siglec9 ALPHAscreen SOP 20170721; settings: 10 µM
Chain of Sialic acid-binding Ig-like lectin 9 (Homo sapiens) (Q9Y336 whole entry): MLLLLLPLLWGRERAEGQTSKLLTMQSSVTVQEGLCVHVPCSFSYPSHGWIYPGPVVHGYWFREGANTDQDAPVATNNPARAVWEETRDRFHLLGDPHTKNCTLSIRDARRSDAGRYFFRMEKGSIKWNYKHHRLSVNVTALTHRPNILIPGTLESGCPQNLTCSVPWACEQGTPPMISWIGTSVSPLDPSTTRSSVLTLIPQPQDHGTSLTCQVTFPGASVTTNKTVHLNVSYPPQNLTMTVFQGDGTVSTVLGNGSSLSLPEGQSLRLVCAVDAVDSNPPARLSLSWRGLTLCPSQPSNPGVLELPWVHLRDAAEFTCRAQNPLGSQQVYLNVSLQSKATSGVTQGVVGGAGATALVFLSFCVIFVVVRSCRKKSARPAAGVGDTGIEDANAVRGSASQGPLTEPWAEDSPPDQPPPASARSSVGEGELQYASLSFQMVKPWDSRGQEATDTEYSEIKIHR

Trypanosoma cruzi = assay: Trypanosoma cruzi phosphomannomutase and mannose-1-phosphate guanylyltransferase assay; assay type: functional; settings: 10 µM
[5] = molecular target: T2, Arginase-2, mitochondrial (Homo sapiens) (UniProt P78540); assay: in vitro enzyme assay to detect the production of urea directly proportional to the activity of Arginase II; assay type: functional; settings: 33.3 µM; further: in the data most compounds retested in dose-response had high values
T2 sequence (whole entry): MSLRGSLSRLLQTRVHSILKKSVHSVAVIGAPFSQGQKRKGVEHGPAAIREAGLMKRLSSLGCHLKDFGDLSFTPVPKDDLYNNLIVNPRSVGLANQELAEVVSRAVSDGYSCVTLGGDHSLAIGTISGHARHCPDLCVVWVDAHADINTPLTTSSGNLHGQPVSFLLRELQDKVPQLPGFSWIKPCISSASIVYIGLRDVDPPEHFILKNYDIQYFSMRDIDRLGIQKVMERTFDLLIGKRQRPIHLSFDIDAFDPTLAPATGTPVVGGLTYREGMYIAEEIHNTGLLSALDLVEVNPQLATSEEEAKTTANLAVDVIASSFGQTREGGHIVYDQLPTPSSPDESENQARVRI

[6] = molecular target: T3, Proteasome subunit beta (Trypanosoma cruzi) (UniProt O96673); assay: Trypanosoma cruzi proteasome chymotrypsin-like activity (TcProtChymo) assay.; further: in the data most compounds retested in dose-response had high values; assay type: functional; settings: 9.37 µM
T3 sequence (whole entry): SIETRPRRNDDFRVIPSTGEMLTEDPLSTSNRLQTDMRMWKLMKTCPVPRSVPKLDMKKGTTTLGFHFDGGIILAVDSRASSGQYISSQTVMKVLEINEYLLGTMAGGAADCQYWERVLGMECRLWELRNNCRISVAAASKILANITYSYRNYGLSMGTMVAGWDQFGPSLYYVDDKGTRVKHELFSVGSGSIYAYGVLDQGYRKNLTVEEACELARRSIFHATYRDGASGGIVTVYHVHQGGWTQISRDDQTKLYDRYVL

Homo sapiens = species: Homo sapiens; assay: To identify inhibition of the IFN signalling (Jak-Stat) pathway via expression of an eGFP reporter gene under the control of an IFN-stimulated response element (ISRE) containing MxA promoter.; assay type: functional; settings: 30 µM
[7] = molecular target: T4, Tyrosyl-tRNA synthetase, putative (Trypanosoma cruzi (strain CL Brener)) (UniProt Q4DSP6); assay: Trypanosoma cruzi tyrosyl tRNA synthetase (TcYRS) _High Tyrosine SOP; assay type: functional; settings: 30 µM; further: in the data most compounds retested in dose-response had high values
T4 sequence (whole entry): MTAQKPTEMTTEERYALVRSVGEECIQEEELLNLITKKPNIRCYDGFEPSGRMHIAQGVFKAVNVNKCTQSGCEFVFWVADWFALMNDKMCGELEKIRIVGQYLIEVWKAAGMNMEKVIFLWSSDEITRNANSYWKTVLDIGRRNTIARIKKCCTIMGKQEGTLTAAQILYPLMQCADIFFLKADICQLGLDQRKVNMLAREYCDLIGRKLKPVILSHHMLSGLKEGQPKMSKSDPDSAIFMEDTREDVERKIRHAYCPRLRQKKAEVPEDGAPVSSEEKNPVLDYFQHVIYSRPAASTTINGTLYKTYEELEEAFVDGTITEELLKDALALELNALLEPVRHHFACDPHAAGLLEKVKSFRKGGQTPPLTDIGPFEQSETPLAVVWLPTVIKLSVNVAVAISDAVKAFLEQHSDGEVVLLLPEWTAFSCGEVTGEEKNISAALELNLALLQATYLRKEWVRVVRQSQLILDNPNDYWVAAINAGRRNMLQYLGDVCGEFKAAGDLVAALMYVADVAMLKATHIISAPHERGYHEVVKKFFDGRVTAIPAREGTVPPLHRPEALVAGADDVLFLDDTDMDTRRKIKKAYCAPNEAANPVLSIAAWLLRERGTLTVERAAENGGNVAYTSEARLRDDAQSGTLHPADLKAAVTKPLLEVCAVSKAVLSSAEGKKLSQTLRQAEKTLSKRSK

[8] = molecular target: T4, Tyrosyl-tRNA synthetase, putative (Trypanosoma cruzi (strain CL Brener)); assay: Trypanosoma cruzi tyrosyl tRNA synthetase (TcYRS) SOP; assay type: functional; settings: 30 µM
[9] = molecular target: Chromo domain-containing protein 1 (Saccharomyces cerevisiae (strain ATCC 204508 / S288c) (Baker's yeast)) (UniProt P32657); assay: ScCHD-1 Enzyme Inhibition Assay; assay type: functional; settings: 30 µM; further: in the data most compounds retested in dose-response had high values
Chain of Chromo domain-containing protein 1 (Saccharomyces cerevisiae (strain ATCC 204508 / S288c) (Baker's yeast)) (P32657 whole entry, the tested form may be a part): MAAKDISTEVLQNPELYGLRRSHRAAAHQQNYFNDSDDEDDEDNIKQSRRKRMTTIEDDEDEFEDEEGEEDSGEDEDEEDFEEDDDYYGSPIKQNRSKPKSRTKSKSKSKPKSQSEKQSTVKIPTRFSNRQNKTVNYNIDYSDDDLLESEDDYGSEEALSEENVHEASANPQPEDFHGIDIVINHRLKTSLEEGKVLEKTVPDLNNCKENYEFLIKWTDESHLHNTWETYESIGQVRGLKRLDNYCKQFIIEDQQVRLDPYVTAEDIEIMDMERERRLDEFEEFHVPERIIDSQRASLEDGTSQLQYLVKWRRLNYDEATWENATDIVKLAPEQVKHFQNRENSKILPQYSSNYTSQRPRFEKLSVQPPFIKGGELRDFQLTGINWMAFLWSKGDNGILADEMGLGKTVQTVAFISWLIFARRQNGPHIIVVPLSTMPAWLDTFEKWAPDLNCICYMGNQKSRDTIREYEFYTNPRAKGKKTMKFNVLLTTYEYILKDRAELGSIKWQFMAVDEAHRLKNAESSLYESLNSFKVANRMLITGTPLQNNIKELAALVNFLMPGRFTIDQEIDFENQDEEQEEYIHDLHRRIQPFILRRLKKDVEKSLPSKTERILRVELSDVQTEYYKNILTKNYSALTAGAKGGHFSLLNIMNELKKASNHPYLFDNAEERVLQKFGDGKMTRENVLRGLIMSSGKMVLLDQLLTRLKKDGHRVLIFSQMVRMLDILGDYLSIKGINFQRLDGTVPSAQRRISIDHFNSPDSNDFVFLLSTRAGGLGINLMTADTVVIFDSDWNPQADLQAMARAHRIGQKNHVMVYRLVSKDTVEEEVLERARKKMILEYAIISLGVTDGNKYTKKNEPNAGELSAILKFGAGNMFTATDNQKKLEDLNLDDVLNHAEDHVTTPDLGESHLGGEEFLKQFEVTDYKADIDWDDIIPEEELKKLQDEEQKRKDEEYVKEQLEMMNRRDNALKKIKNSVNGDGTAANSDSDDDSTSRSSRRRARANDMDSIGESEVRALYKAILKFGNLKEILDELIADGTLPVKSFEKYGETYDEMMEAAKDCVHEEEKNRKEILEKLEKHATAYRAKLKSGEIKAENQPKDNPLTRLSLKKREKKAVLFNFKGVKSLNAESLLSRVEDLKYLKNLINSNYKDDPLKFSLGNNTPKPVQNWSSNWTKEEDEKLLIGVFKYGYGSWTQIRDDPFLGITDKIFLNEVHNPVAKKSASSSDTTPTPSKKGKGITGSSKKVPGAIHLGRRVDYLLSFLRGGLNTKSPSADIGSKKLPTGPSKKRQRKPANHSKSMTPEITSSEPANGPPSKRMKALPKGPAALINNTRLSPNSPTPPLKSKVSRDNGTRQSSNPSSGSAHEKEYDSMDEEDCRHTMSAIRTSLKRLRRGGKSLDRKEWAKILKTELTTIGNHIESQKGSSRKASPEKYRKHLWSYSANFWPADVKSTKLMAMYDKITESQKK

Row | SMILES | Percent Effect [1] | Percent Effect [2] | Percent Effect [3] | Percent Effect [4] | Percent Effect (Trypanosoma cruzi) | Percent Effect [5] | Percent Effect [6] | Percent Effect (Homo sapiens) | Percent Effect [7] | Percent Effect [8] | Percent Effect [9]
1 | Cn1cc(Cl)cc1C(=O)N1CCN(Cc2ccsc2)CC1 | -0.357% | 5.26% | 5.58% | -5.04% | 4.13% | 0.766% | -1.67% | -2.56% | 2.45% | 4.88% | -0.287%
2 | Cc1ccc(=O)n(CC2(O)CCN(Cc3cnc(C)nc3)CC2)n1 | -6.32% | 6.76% | 4.75% | -1.5% | -2.96% | -3.48% | 11.9% | 17.5% | -1.07% | 3.9% | 5.12%
3 | CN1CCN(C(=O)[C@H]2C[C@@H]3CCN(c4ncc(F)cn4)C[C@@H]3O2)CC1 | 1.76% | 8% | 10% | 14.4% | -2.51% | -53.2% | 10.3% | 7.21% | 0% | 17.5% | -8.06%
4 | CNC(=O)C(NC(=O)c1nccn2ccnc12)c1ccc(F)c(F)c1 (stereo unspecified) | -5.39% | 13.5% | -2.95% | 5.66% | 5.27% | 16.2% | 19% | -10.6% | 5.94% | 15.8% | 23.6%
5 | O=C(NCc1cncc2c1CCN(Cc1cccc(F)c1)C2)C1CC1 | -4.48% | 0% | 5.3% | 4.67% | -3.97% | -5.59% | 7.96% | 9.89% | -5.21% | 6.17% | 2.56%
6 | O=C(Cc1c[nH]c2ccccc12)N1CCN(C(=O)c2ccoc2)CC1 | -2.06% | 13.2% | 1.95% | -3.58% | 0.487% | 14.2% | 12.9% | 21.1% | 7.45% | 18.2% | -2.68%
7 | CN(CCNC(=O)Nc1ccncc1)C1CCCCC1 | -4.37% | 21.6% | -4.55% | 6.96% | 8.21% | -0.401% | 16.6% | 8.26% | 5.42% | 23.5% | -11%
8 | CN(C(=O)Cn1nc(-c2cccs2)ccc1=O)C1CCS(=O)(=O)C1 (stereo unspecified) | -7.27% | 0% | -37.7% | -0.941% | -7.3% | 1.18% | 14.9% | 19.4% | -5.32% | -10.4% | -7.9%
9 | CCN1CC(C(=O)NC(C)(C)CNC(=O)OC(C)(C)C)CC1=O (stereo unspecified) | -5.66% | 8.11% | -1.21% | 20.7% | -1.66% | 4.22% | 7.47% | -16.6% | 4.3% | 8.64% | -4.86%
10 | Cc1nc(CC(=O)N2CCCN(c3ccc(C#N)cc3)CC2)cs1 | -2.43% | 0% | 5.74% | -0.961% | -5.55% | -4.73% | 14.5% | 2.28% | 2.13% | 5.2% | -1.52%
11 | Cc1noc(CN(Cc2ccc3c(c2)OCO3)Cc2ccc(C)o2)n1 | -2.53% | 13.5% | -9.33% | -9.31% | -5.75% | 3.21% | 13.3% | 27.4% | 8.37% | 13.6% | -6.37%
12 | O=C(Nc1nncs1)NC1CCc2ccccc21 (stereo unspecified) | 0.119% | 5.48% | 1.57% | 3.21% | -6.94% | -3.19% | 8.13% | 40.4% | 6.25% | 16.1% | -1.82%
13 | COc1ccc(NC(=O)CNc2cccc3c2CCCC3)c(OC)c1 | -6.64% | -2.7% | -0.0771% | 0.268% | -5.57% | -3.23% | 6.95% | -3.03% | -6.45% | -11.1% | -3.27%
14 | CN1CCCN(C(=O)NCc2csc(Br)c2)CC1 | -5.63% | 10.8% | -0.581% | 13.3% | 0.0929% | 3.88% | 3.05% | 15.4% | 6.93% | 18.3% | -0.533%
15 | CCCc1n[nH]c(C2CN(C(=O)c3ccco3)CCO2)n1 (stereo unspecified) | -3.05% | 0% | 2.64% | -8.28% | -1.03% | 2.52% | 8.71% | -11.3% | 0.493% | -1.24% | 13.1%
16 | CC(CNCc1ccc(Cl)c(Cl)c1)Oc1ccccn1 (stereo unspecified) | -2.19% | 12% | 0.69% | -3.31% | 4.91% | -7.22% | 20.5% | 26.5% | 6.35% | 10.3% | -11.8%
